Measurements from ChEMBL document CHEMBL4808148, “HDAC6 screening dataset using tau-based substrate in an enzymatic assay yields selective inhibitors and activators” (2021).
About 150 (2.7%) of roughly 5,600 compounds showed an effect of 50% or more. The entries come from a sample that favours strong results as a whole.

These molecules were tested against T1, Protein deacetylase HDAC6 (Homo sapiens) (UniProt Q9UBN7). Conditions: at 10 µM.
T1 sequence (whole entry): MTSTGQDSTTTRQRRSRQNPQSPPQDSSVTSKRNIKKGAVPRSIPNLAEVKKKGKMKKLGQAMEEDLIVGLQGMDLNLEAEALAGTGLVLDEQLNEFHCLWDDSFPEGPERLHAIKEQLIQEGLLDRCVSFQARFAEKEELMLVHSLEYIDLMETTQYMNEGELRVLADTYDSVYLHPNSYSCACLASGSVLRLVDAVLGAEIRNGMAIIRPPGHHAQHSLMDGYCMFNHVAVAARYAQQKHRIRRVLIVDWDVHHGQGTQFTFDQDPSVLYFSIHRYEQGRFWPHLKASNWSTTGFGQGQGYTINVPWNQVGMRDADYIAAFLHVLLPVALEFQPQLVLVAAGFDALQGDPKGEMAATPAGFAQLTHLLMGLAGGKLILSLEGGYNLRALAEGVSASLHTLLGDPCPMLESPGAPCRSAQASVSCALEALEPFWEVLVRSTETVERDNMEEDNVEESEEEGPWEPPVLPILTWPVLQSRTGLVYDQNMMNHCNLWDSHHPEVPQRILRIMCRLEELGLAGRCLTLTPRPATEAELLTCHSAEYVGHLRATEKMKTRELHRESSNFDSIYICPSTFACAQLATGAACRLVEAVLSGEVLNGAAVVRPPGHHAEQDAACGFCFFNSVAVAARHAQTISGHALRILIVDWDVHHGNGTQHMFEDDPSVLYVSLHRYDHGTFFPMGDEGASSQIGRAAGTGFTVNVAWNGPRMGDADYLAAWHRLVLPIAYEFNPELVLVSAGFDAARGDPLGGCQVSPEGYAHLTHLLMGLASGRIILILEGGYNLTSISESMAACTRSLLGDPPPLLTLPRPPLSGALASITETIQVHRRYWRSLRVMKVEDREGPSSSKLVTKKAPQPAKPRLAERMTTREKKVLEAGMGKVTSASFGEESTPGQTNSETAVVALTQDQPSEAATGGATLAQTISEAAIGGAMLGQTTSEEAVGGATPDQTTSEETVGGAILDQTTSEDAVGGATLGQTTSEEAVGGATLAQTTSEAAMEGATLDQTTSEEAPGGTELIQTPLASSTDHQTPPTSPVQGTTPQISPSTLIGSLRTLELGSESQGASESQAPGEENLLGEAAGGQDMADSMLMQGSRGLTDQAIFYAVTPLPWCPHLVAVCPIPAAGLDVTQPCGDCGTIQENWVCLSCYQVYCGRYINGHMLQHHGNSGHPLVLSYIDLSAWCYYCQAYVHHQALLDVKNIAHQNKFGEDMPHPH

Compound	inhibition
COC(=O)[C@H](Cc1cccc(C(=N)N)c1)[C@@H](C)NC(=O)c1ccc(-c2cc[n+]([O-])cc2)cc1	-6.46%
O=C(Nc1ccc2[nH]ccc2c1)c1ccccc1	49.3%
Cc1ccc(C)c(OCCCC(C)(C)C(=O)O)c1	4.07%
CC(C(=O)O)c1cccc(C(=O)c2ccccc2)c1 (stereo unspecified)	4.07%
N#Cc1cccc(-c2c[nH]c3ncnc(N4CCOCC4)c23)c1	-3.83%
CC(=O)/N=c1/sc(S(N)(=O)=O)nn1C	0.67%
COc1ccc(Cl)cc1[C@]1(F)C(=O)Nc2cc(C(F)(F)F)ccc21	-2.57%
Cc1cccc(/C=C/c2ccccc2)n1	98.2%
O=c1cc(-c2ccccc2)oc2cc(O)c(O)c(O)c12	75.1%
CC(C(=O)O)c1ccc(N2Cc3ccccc3C2=O)cc1 (stereo unspecified)	82.1%
CC(C)=CCC[C@](C)(O)[C@H]1CC[C@]2(C)[C@@H]1[C@H](O)C[C@@H]1[C@@]3(C)CC[C@H](O)C(C)(C)[C@@H]3[C@@H](O)C[C@]12C	-3.01%
O=C(Nc1ccc([N+](=O)[O-])cc1O)Nc1ccccc1Br	61.6%
NC1(C(=O)N[C@@H](CCO)c2ccc(Cl)cc2)CCN(c2nc[nH]c3nccc2-3)CC1	5%
O=C(O)CCCCN(CCc1ccccc1OCc1ccc(CCc2ccccc2)cc1)Cc1ccc(C(=O)O)cc1	-4%
N=C(N)NCCSSCCNC(=N)N	-3.98%
O=C1c2c(O)ccc(O)c2C(=O)c2c(NCCNCCO)ccc(NCCNCCO)c21	16%
O=c1cc(-c2ccccc2)oc2cc(O)cc(O)c12	72.7%
C#Cc1cccc(Nc2ncnc3cc(OCCOC)c(OCCOC)cc23)c1	1.06%
O=S(=O)(OC[C@H]1O[C@@](COS(=O)(=O)[O][Al]([OH])[OH])(O[C@H]2O[C@H](COS(=O)(=O)[O][Al]([OH])[OH])[C@@H](OS(=O)(=O)[O][Al]([OH])[OH])[C@H](OS(=O)(=O)[O][Al]([OH])[OH])[C@H]2OS(=O)(=O)[O][Al]([OH])[OH])[C@@H](OS(=O)(=O)[O][Al]([OH])[OH])[C@@H]1OS(=O)(=O)[O][Al]([OH])[OH])[O][Al]([OH])[OH]	-5.96%
Cn1ccc2cc3c(cc21)CCN3C(=O)Nc1cccnc1	69.4%
CC(C)c1ccc2oc3nc(N)c(C(=O)O)cc3c(=O)c2c1	99.5%
COc1ccc(C(C)=O)c(O)c1	0.72%
COc1ccc(-c2cc(=O)c3c(OC)c(OC)c(OC)c(OC)c3o2)cc1	-4.13%
Cc1ccc2c(c1)c1c(n2CCc2ccc(C)nc2)CCN(C)C1	0.41%

Compound	inhibition
NCCNS(=O)(=O)c1ccc(Cl)c2ccncc12	-2.71%
CCCCC1OC(=O)c2ccccc21 (stereo unspecified)	4.45%
COc1ccc([C@@H]2CC(=O)c3c(O)cc(O)cc3O2)cc1O	31.5%
O=C1c2ccccc2-n2c1nc1ccccc1c2=O	68.6%
O=C(O)CN1CCN(CC(=O)O)CCN(CC(=O)O)CCN(CC(=O)O)CC1	-2.86%
Nc1ncccc1-c1nc2ccc(-c3ccccc3)nc2n1-c1ccc(C2(N)CCC2)cc1	0.11%
NS(=O)(=O)C#Cc1ccccc1	-5.38%
Cc1nc(-c2ccc(OCC(C)C)c(C#N)c2)sc1C(=O)O	98.8%
CC1(C)Oc2ccc(C#N)cc2[C@H](N(Cc2ncc[nH]2)c2ccc(Cl)cc2)[C@H]1O	5.57%
CC(C)[C@@H](CS(=O)(=O)C(C)C)N1C(=O)[C@@](C)(CC(=O)O)C[C@H](c2cccc(Cl)c2)[C@H]1c1ccc(Cl)cc1	-1.54%
CO/N=C1\C[C@@H](C(=O)NC[C@@H](O)c2ccccc2)N(C(=O)c2ccc(-c3ccccc3C)cc2)C1	-5.99%
CCCCc1ccc2[nH]c(NC(=O)OC)nc2c1	15.1%
CC(=O)NC[C@H]1CN(c2ccc(-c3ccc(CNCc4cnn[nH]4)cc3)c(F)c2)C(=O)O1	0.09%
COC(=O)[C@H](NC(=O)c1cc(-c2ccccc2)nc2ccccc12)c1ccccc1	0.79%
COc1ccc(/C=C/C(=O)/C=C(O)/C=C/c2ccc(OC)c(OC)c2)cc1OC	4.07%
CS(=O)(=O)Nc1ccc2oc3c(OC(F)F)ccc(C(=O)Nc4c(Cl)cncc4Cl)c3c2c1	-3.43%
COc1cc(NC(=O)c2ccc(-c3ccc(Cl)cc3)o2)cc(OC)c1	4.45%
C1Cc2[nH]nc(-c3nn[nH]n3)c2C1	-4.01%
Cc1ccc(S(=O)(=O)NCc2ccccc2)cc1	-1.3%
Cc1cccc(N2CC(CO)OC2=O)c1 (stereo unspecified)	-6.61%
O=C(O)c1ccc(NC(=O)[C@H](Cc2ccc(O)cc2)NC(=O)c2ccccc2)cc1	3.32%
CCOc1cc(OCC)c(C(=O)CCC(=O)O)cc1OCC	-6.02%
COC(=O)CC1CC(c2ccc(O)cc2)=NO1 (stereo unspecified)	68.8%
CC(=O)N(OCc1ccccc1)[C@@H]1c2cc(C#N)ccc2OC(C)(C)[C@H]1O	0.48%

Compound	inhibition
Clc1cccc(Cl)c1CSc1nnc(-c2cnccn2)s1	5.02%
CCOC(=O)c1c(C)n(C)c2ccc(O)cc12	0.03%
Oc1cccc(-c2c3nc(c(-c4cccc(O)c4)c4ccc([nH]4)c(-c4cccc(O)c4)c4nc(c(-c5cccc(O)c5)c5ccc2[nH]5)CC4)C=C3)c1	2.63%
Oc1ccc(OCc2ccccc2)cc1	87%
O=C(COc1ccc(Cl)cc1)N1CCN(Cc2ccc3c(c2)OCO3)CC1	-0.58%
CCCCOCCOc1nc(-c2ccc(C(=O)O)c(F)c2)sc1C	0.11%
COc1ccc2nc(NC(=O)Nc3ccccc3)sc2c1	58.2%
COc1cc(/C=C/c2ccc(OC)cc2OC)cc(OC)c1	19.4%
C=C1/C(=C\C=C2/CCC[C@]3(C)[C@@H]([C@H](C)OCCC(C)(C)O)CC[C@@H]23)C[C@@H](O)C[C@@H]1O	1.22%
COc1ccc(-c2nc(N3CCOCC3)c3sc(CN(C)c4ncc(C(=O)NO)cn4)cc3n2)cn1	97.1%
CN(C)c1ccc(C(=C2C=CC(=[N+](C)C)C=C2)c2ccc(N(C)C)cc2)cc1	59.7%
COc1cc2c(cc1OC)CN(C(=O)[C@@H](NCc1ccncc1)C(C)(C)C)CC2	-4.01%
O=C1c2cccc(O)c2C(=O)c2c(O)cccc21	-4.52%
CC(C)(CC(=O)N1CCCC1)NCC(=O)N1C[C@@H](F)C[C@H]1C#N	1.6%
COc1ccc(OCC2c3cc(OC)c(OC)cc3CCN2C(=O)c2cccc(Cl)c2)cc1 (stereo unspecified)	-0.3%
O=c1c(O[C@@H]2O[C@H](CO)[C@H](O)[C@H](O)[C@H]2O)c(-c2ccc(O)c(O)c2)oc2cc(O)cc(O)c12	11.7%
O=C(Nc1ccc(S(=O)(=O)Nc2nccs2)cc1)C(c1ccccc1)c1ccccc1	-1.03%
CN[C@H](CNC(=O)N1CCC[C@@H]([C@@H](OCCNC(=O)OC)c2cccc(Cl)c2)C1)C[C@H]1CCCOC1	8.55%
CC1(C)OC[C@H](NC(=O)Nc2ccc(Br)cc2Br)[C@H](c2ccccc2)O1	-0.73%
Cn1cc(C2=C(c3cn(CCCSC(=N)N)c4ccccc34)C(=O)NC2=O)c2ccccc21	-0.14%
CC(C)C(=O)c1ccc(O)c(O)c1	0.03%
O=C(Nc1ccccc1)c1cc([N+](=O)[O-])ccc1Cl	-4.52%
CCCCOc1ccc(CC(=O)NO)cc1	75.5%
